The values below come from PubChem BioAssay (Tox21).

Results filed as inconclusive are left out. A structure can be active in one record and inactive in another. The source made the active and inactive calls. Unless noted, the call rests on the fitted dose curve.

Test [1] deals with Thyrotropin receptor (Homo sapiens) (UniProt P16473). Put plainly: qHTS assay to identify small molecule agonists of the thyroid stimulating hormone receptor (TSHR) signaling pathway (AID 1224843). Further: nearly all actives have a fitted effect of over 45% in size. Further: potency means the concentration at half of the fitted maximal effect. Put shortly: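 Screening of the Tox21 10K collection used HEK293 cells engineered with TSHR at 800 cells per well. After a 30-min room-temperature compound exposure, HTRF cAMP reagents were added and fluorescence recorded 1 h later.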
Chain of Thyrotropin receptor (Homo sapiens) (P16473 whole entry, looked up): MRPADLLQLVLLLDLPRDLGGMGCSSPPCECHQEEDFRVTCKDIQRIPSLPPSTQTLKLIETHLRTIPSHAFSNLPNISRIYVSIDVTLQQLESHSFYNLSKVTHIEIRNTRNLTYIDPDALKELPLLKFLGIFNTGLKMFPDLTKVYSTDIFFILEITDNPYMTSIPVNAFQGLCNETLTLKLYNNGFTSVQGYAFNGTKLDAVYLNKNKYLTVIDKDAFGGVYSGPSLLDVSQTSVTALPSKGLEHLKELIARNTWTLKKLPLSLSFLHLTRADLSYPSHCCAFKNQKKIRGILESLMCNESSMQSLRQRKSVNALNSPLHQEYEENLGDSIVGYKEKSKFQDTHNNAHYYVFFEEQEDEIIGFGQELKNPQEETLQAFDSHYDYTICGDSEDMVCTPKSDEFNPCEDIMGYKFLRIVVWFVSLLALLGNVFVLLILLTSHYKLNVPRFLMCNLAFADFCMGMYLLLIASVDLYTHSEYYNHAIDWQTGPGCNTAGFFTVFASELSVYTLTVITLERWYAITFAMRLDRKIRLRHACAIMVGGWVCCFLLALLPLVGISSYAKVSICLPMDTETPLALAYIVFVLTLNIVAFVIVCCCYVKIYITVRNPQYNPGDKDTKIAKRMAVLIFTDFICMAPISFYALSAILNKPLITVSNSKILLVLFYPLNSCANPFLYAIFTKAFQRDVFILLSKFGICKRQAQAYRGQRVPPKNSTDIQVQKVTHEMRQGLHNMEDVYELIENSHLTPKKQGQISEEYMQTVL

A short description of test [2]: qHTS assay to identify small molecule agonists of the hypoxia (HIF-1) signaling pathway - cell viability counter screen (AID 1224844). Further: nearly all actives have a fitted effect of over 50% in size. Further: potency means the concentration at half of the fitted maximal effect. The method, boiled down:
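Cells (HRE-bla ME-180, 2,000 per well) sat 5 hrs at 37C, got compound for 17 hrs, were read for CCF4-AM FRET, and were finally lysed with CellTiter-Glo for a 30 min room-temperature luminescence read.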

Test [3] can be described thus: qHTS assay to identify small molecule agonists of H2AX (AID 1224845; active means well fitted activation curve with a large enough effect in the signal ratio in the repeat runs, not every such curve was filed as active; the % refers to the signal ratio). Put shortly:
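Phospho-H2AX Ser139 measured by HTRF (ex 320 nm; em 665 and 620 nm) after 24 hr antibody incubation. Compounds, 15 concentrations, 0.76% DMSO, were applied to CHO-K1 cells for 3hr at 37C before lysis.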

The nature of test [4]: qHTS assay to identify small molecule agonists of H2AX - cell viability counter screen (AID 1224847). Further: top concentration of the series differs between compounds; nearly all actives have a fitted effect of over 30% in size. Put shortly: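 Quantitative HTS viability measurement: CHO-K1 wild-type cells in serum (10% FBS) medium, short 3 hr drug exposure at 37C with 0.76% DMSO, CellTiter-Glo luminescent detection.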
Test [5] in a line: qHTS assay to identify small molecule antagonists of the estrogen related receptor (ERR) signaling pathway from Tox21 library (AID 1224848; active means well fitted curve in the direction sought with a large enough effect in the repeat runs; an effect the other way counts as inactive or inconclusive; further: nearly all actives have a fitted effect of over 50% in size). The method, boiled down:
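Antagonist-mode screen of the Tox21 10K library in an NTP-provided ERR reporter cell line; 18 h compound exposure at 37 C, luminescence measured with ONE-Glo.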

Test [6] in a line: qHTS RealTime-Glo MT Cell Viability Assay in HepG2 cells - 24 hour (AID 1224867; active means well fitted curve in the direction sought with a large enough effect in the repeat runs; an effect the other way counts as inactive or inconclusive; further: nearly all actives have a fitted effect of over 50% in size). The method, boiled down:
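Cells + NanoLuc/prosubstrate dispensed (600 cells/well) → 5 h at 37 C/5% CO2 → compounds in DMSO transferred → 40 h incubation at 37 C, luminescence read at 0, 8, 16, 24, 32, 40 h.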

Test [7] can be described thus: qHTS RealTime-Glo MT Cell Viability Assay in HEK293 cells - 32 hour (AID 1224868; active means well fitted curve in the direction sought with a large enough effect in the repeat runs; an effect the other way counts as inactive or inconclusive; further: top concentration of the series differs between compounds; nearly all actives have a fitted effect of over 50% in size). The method, boiled down: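 Tox21 10K qHTS, HEK293, 600 cells/well, RealTime-Glo reagent co-dispensed with cells; 5 h preincubation, compound by pintool, 37 C, luminescence at 0–40 h.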
Test [8] can be described thus: A CellTox Green Cytotoxicity Assay to monitor cytotoxicity in HEK293 cells - 0 hour (AID 1224869; active means well fitted curve in the direction sought with a large enough effect in the repeat runs; an effect the other way counts as inactive or inconclusive; further: nearly all actives have a fitted effect of over 50% in size). The method, boiled down: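 Fluorescence intensity, read at 0, 8, 16, 24, 32 and 40 h of compound treatment, reflected dye binding to DNA of dead HEK293 cells; compounds (23 nL, DMSO) were added 5 h after plating cells with reagent.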
A short description of test [9]: qHTS assay to identify small molecule agonists of the estrogen related receptor (ERR) signaling pathway from Tox21 library (AID 1224849). Further: nearly all actives have a fitted effect of over 15% in size. Conditions: ERR reporter cell line, ONE-Glo luciferase, 18 h. The method, boiled down: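 Screening used an NTP-provided ERR luciferase cell line. Compounds in DMSO were added 6 h after seeding and left 18 h at 37 C before a 30 min ONE-Glo step and luminescence reading.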

Test [10] in a line: qHTS assay to identify small molecule agonists of the hypoxia (HIF-1) signaling pathway (AID 1224846; active means well fitted activation curve with a large enough effect in the signal ratio in the repeat runs, not every such curve was filed as active; the % refers to the signal ratio). The method, boiled down: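 A low-serum medium (0.5% dialyzed FBS) holding 2,000 HRE-bla ME-180 cells per well is preincubated for 5 hrs, dosed with compounds by pintool, and kept a further 17 hrs at 37C, 5% CO2 before CCF4-AM FRET detection of beta-lactamase.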
The mark [11] stands for this setting: at 92.4 µM (top of the series) unless noted.
On the % scale 0 is the no-effect control and ±100 the full control effect.

For the compound `O=C(O)c1ccccc1OP(=O)(O)O`, the Potency entry in [1], in test [2], in test [4], in [5], in test [6] and in test [7] was “inactive” in each case. Moreover, in test [8], the Potency entry is “inactive”. The result in [3] was inactive.

For the compound `O=c1[nH]c(=O)n([C@H]2C[C@H](O)[C@@H](CO)O2)cc1I`, the Potency entry in test [1], in test [2], in test [5], in [6], in [7] and in test [8] was “inactive” in each case. In test [3], the outcome was inactive. Also, the activity change, positive = activation in test [9] (setting [11]) is 11% [at 42.5 µM] (inactive).

As to `N=C(N)c1ccccc1`, the Potency entry in [1], in [2], in test [4], in [6] and in test [8] was “inactive” in each case. In addition, the outcome in [3] was inactive.

Turning to `CCN(CC)CCNC(=O)c1cc(S(C)(=O)=O)ccc1OC`, the Potency result in test [1], in [2], in [4], in [6], in test [7] and in test [8] was “inactive” in each case. Moreover, in [3], the compound was classed as inactive.

`COC(=O)C1=C(C)NC(C)=C(C(=O)OC)C1c1ccccc1[N+](=O)[O-]`: the Potency in test [1] is 54.5 µM (active) and inactive; in test [2], 49 µM (active) and inactive. In [3], the call was inactive. For the same compound, the Potency entry in test [5], in test [6], in test [7] and in test [8] was “inactive” in each case. The values for the activity change, positive = activation in [9] (at 42.5 µM (top of the series)) and in [9] (at 92.4 µM (top of the series)) were -8.97% (inactive) and -13.3% (inactive), respectively.

For the compound `Nc1ccc(S(=O)(=O)Nc2ccnn2-c2ccccc2)cc1`, in test [1], the Potency entry was “inactive”. Besides, the activity change, negative = cytotoxicity was -2.16% [at 15.8 µM] (inactive) in test [2] and 1% [at 15.8 µM] (inactive) in test [6]. Moreover, the compound was called inactive in test [3]. Besides, in test [8], the cytotoxicity was 1.17% [at 15.8 µM] (inactive).

On to `N=c1nc(N2CCCCC2)cc(N)n1O`, for which the Potency entry in test [1], in [2], in [4], in test [6] and in test [8] was “inactive” throughout. Besides, the outcome in test [3] was inactive.

Consider `CCCN(CCC)CCc1cccc2c1CC(=O)N2`, for which the Potency result in test [1], in test [2], in test [4], in test [6], in test [7] and in test [8] was “inactive” in each case. For the same compound, the compound was classed as inactive in test [3].

For the compound `NCCCNCCSP(=O)(O)O`, in test [1], the activation is 0.0403% [at 8.39 µM] (inactive). The activity change, negative = cytotoxicity was 6.46% [at 6.97 µM] (inactive) in [2], -5.36% [at 14 µM] (inactive) in [4] and 1.03% [at 6.97 µM] (inactive) in test [6]. The activation (H2AX phosphorylation) in [3] was -3.9% [at 14 µM] (inactive). For the same compound, the activity change, negative = cytotoxic in test [7] was 3.62% [at 6.97 µM] (inactive). For the same compound, the cytotoxicity in [8] was -8.49% [at 6.97 µM] (inactive).

For the compound `c1cnc(N2CCN(Cc3ccc4c(c3)OCO4)CC2)nc1`, the Potency entry in test [1], in test [2], in [6], in [7] and in test [8] was “inactive” throughout. In addition, the call in test [3] was inactive.

Consider `CC(C(=O)O)c1ccc(CC2CCCC2=O)cc1` (stereo not given), for which the Potency entry in test [1], in [2], in test [4], in test [6], in [7] and in test [8] was “inactive” each time. The compound was classed as inactive in test [3].

Take `CCN(Cc1ccncc1)C(=O)C(CO)c1ccccc1` (stereo not given): the Potency result in [1], in test [2], in test [4], in test [6], in [7] and in [8] was “inactive” throughout. In [3], the outcome was inactive.

In the case of `Nc1cc(=O)[nH]c(N)n1`, the Potency result in test [1], in [2], in test [4], in test [6], in test [7] and in test [8] was “inactive” throughout. The result in test [3] was inactive.

As to `Cc1cc(O)cc2c1O[C@](C)(CCC[C@H](C)CCC[C@H](C)CCCC(C)C)CC2`, the Potency entry in test [1], in test [2], in test [4], in test [5], in test [6] and in [7] was “inactive” throughout. The Potency result in test [8] is “inactive”. Further, the call in [10] was inactive. Further, the activity change, positive = activation in [9] (setting [11]) is 6.7% [at 42.5 µM] (inactive).

Consider `C[C@](N)(Cc1ccc(O)cc1)C(=O)O`, for which the activation in test [1] is -7.31% [at 8.39 µM] (inactive). Moreover, the activity change, negative = cytotoxicity in test [2] was 3.27% [at 6.97 µM] (inactive); in test [4] it was 2.42% [at 14 µM] (inactive); in [6], 0.0825% [at 6.97 µM] (inactive). In addition, in test [3], the activation (H2AX phosphorylation) is -0.087% [at 14 µM] (inactive). For the same compound, the activity, negative = inhibition in test [5] was 3.87% [at 8.39 µM] (inactive). Also, the activity change, positive = activation in [9] (setting [11]) was 2.18% [at 8.39 µM] (inactive). Also, the cytotoxicity in [8] was 5.11% [at 6.97 µM] (inactive).

As to `Oc1ccc(C2CNCCc3c2cc(O)c(O)c3Cl)cc1` (stereo not given), the Potency result in test [1], in test [2], in [4], in [6], in [7] and in test [8] was “inactive” in each case. Further, the compound was called inactive in test [10].

In the case of `CC(C)(O)C#CC(C)(C)O`, the Potency result in test [1], in [2], in test [4], in [5], in [6] and in test [7] was “inactive” each time. The Potency entry in [8] is “inactive”. The compound was called inactive in test [10]. The activity change, positive = activation in test [9] (setting [11]) was 4.8% (inactive).

With `Cn1c(N)c(N=O)c(=O)n(C)c1=O`, the Potency result in [1], in test [2], in test [4], in test [5], in test [6] and in test [7] was “inactive” in each case. Besides, the Potency entry in test [8] was “inactive”. In addition, the call in test [10] was inactive. For the same compound, the activity change, positive = activation in [9] (setting [11]) was -7.21% (inactive).

With `CCN1CCC[C@H]1CNC(=O)c1c(O)c(Cl)cc(Cl)c1OC`, the Potency entry in test [1], in test [2], in test [4], in test [6], in test [7] and in [8] was “inactive” in each case. In addition, in test [3], the outcome was inactive.

Take `CCN(CC)CCOCCOC(=O)C1(c2ccccc2)CCCC1`: the Potency entry in test [1], in test [2], in test [4], in test [6] and in test [8] was “inactive” throughout. Moreover, the result in [3] was inactive.

With `COC(=O)[C@@H](N)Cc1ccc(O)c(O)c1`, the Potency result in [1], in test [2], in [4], in [5], in [6] and in [7] was “inactive” in each case. Besides, in test [8], the Potency result was “inactive”. For the same compound, the compound was classed as inactive in test [10]. Also, the activity change, positive = activation in [9] (setting [11]) is 6.86% [at 42.5 µM] (inactive).

Consider `CC[N+](C)(C)c1cccc(O)c1`, for which the Potency entry in test [1], in test [2], in [6], in [7] and in test [8] was “inactive” in each case. The compound was called inactive in test [3].

Take `CN1CCC(=C2c3ccccc3CC(=O)c3sccc32)CC1`: the Potency result in test [1], in test [2], in test [4], in test [6], in test [7] and in test [8] was “inactive” in each case. Also, in test [3], the result was inactive.

In the case of `O=C(O)CCCc1ccccc1`, the Potency entry in [1], in test [2], in [5], in [6], in [7] and in test [8] was “inactive” throughout. In [3], the result was inactive. Further, the activity change, positive = activation in test [9] (setting [11]) is 7.78% [at 42.5 µM] (inactive).
